Test results: PubChem BioAssay (EPA / NIEHS)
Records with an inconclusive call do not appear. Activity calls are given as the source filed them. The calls were made as follows, unless noted: active = hit-call score of the fitted dose curve at least 0.9, where 1 is the maximum; inconclusive = response in the unintended direction; inactive = score below 0.9.

Legend:
[1] = molecular target: Nuclear receptor subfamily 1 group I member 2 (Homo sapiens) (UniProt O75469); experiment: NVS_NR_hPXR: NovaScreen (NVS) Nuclear Receptor Binding Assay for human Pregnane X Receptor (PXR) (AID 2283365);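 also: a drop in FRET signal versus DMSO baseline means the compound binds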
Chain of Nuclear receptor subfamily 1 group I member 2 (Homo sapiens) (O75469 whole entry, looked up): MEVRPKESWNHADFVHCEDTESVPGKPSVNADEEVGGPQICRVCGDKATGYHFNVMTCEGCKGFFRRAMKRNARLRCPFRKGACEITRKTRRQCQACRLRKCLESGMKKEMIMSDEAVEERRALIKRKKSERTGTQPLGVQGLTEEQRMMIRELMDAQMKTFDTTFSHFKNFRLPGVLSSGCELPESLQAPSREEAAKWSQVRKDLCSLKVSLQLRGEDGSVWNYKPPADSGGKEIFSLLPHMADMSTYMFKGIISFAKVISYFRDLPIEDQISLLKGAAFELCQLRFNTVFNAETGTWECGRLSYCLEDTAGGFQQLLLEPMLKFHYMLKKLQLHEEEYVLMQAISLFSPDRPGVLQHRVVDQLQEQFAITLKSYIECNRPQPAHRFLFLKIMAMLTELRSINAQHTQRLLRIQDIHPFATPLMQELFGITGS
In short: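 Human PXR protein, cell-free; compound added, incubated 2 h, TR-FRET read. Signal decrease vs DMSO = binding. Screened 25 uM duplicate, actives re-run as dilution series.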

[2] = molecular target: Peroxisome proliferator-activated receptor gamma (Homo sapiens) (UniProt P37231); experiment: NVS_NR_hPPARg: NovaScreen (NVS) Nuclear Receptor Binding Assay for human Peroxisome Proliferator-activated Receptor gamma (PPARg) (AID 2283370)
Chain of Peroxisome proliferator-activated receptor gamma (Homo sapiens) (P37231 whole entry, looked up, the tested form may be a part): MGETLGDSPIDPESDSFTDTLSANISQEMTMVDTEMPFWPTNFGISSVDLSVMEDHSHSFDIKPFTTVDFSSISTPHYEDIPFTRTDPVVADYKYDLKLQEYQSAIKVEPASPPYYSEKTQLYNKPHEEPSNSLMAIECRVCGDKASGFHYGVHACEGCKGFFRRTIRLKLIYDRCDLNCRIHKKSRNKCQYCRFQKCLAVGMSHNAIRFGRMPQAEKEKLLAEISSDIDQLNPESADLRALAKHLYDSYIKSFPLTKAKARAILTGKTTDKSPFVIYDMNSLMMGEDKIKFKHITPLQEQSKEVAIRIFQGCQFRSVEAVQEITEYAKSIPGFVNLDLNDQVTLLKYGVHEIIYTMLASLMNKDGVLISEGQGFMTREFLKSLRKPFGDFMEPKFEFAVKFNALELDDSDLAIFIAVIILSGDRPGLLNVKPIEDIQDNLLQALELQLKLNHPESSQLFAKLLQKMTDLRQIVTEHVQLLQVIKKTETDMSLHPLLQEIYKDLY
In short: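 Chemicals were tested first in duplicate at 25 uM, then in concentration series if active. Binding to cell-free PPARg protein was measured by fluorescence polarization after 2 h, with loss of signal scored against DMSO.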

[3] = molecular target: Estrogen receptor beta (Homo sapiens) (UniProt Q92731); experiment: OT_ER_ERbERb_1440: Odyssey Thera (OT) 24-hour HEK293T Protein-Complementation Assay for Estrogen Receptor-beta/-beta Homodimer (AID 2283380);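 also: fluorescence gain from ER beta LBD homodimer complementation read by laser scanning cytometry; scored as signal increase over DMSO baseline for both agonists and antagonists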
Chain of Estrogen receptor beta (Homo sapiens) (Q92731 whole entry, looked up, the tested form may be a part): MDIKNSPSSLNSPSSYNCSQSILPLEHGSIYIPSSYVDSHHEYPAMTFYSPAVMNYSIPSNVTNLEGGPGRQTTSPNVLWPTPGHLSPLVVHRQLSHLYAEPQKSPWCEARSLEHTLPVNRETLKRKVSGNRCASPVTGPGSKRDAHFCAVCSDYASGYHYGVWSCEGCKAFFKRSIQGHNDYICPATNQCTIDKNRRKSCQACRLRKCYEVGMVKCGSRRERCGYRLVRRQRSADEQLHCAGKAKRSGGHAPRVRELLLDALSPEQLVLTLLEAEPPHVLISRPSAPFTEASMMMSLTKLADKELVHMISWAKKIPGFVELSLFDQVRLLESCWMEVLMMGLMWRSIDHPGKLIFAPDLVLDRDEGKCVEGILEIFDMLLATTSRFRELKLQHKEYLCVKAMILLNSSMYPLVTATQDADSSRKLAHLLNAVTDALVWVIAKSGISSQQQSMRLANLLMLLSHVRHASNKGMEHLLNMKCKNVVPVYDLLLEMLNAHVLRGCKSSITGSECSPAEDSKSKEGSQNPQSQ
In short: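 Fluorescence increase, nuclear for agonists or whole-cell for antagonists, relative to DMSO vehicle, quantified by laser scanning cytometer after fixation and Draq5 staining. Readout from 24 h treatment of HEK293T cells carrying complementation-paired ER beta LBD (aa 310-547).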

[4] = molecular target: Estrogen receptor (Homo sapiens) (UniProt P03372); experiment: OT_ERa_GFPERaERE_0480: Odyssey Thera (OT) 8-hour HeLa Transcription Induction Assay for Estrogen Receptor (AID 2283381; active = hit-call score of the fitted dose curve at least 0.9, where 1 is the maximum; inactive = score below 0.9)
Chain of Estrogen receptor (Homo sapiens) (P03372 whole entry, looked up): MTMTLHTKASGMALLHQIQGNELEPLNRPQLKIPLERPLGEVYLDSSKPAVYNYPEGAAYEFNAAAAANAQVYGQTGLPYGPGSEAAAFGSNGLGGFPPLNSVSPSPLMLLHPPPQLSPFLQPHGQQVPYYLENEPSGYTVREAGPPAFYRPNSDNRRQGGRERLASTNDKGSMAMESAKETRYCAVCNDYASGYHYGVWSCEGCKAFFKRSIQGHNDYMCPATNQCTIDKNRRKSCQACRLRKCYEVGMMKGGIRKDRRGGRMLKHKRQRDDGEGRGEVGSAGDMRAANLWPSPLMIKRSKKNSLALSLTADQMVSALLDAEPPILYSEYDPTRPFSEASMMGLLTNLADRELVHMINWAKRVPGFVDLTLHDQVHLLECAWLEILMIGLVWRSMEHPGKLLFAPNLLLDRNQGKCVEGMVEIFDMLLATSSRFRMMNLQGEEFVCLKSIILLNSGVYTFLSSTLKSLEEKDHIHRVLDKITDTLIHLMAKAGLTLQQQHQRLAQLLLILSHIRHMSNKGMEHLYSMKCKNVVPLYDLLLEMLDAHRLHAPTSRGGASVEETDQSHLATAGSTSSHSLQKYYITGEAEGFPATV
In short: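 GFP-ERE reporter, HeLa, 8 h exposure. Readout: fluorescence microscopy, high-content image analysis. Fit direction positive vs DMSO negative control.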

[5] = molecular target: Estrogen receptor (Homo sapiens) (UniProt P03372); experiment: OT_ERa_GFPERaERE_0120: Odyssey Thera (OT) 2-hour HeLa Transcription Induction Assay for Estrogen Receptor (AID 2283382)
In short: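 Fluorescence microscopy read-out: inducible fluorescent protein reporter in HeLa cells, imaged 2 h post-dose. Signal increase over DMSO negative control fitted as single primary endpoint via high content image analysis.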

[6] = molecular target: Retinoic acid receptor RXR-alpha (Homo sapiens) (UniProt P19793); experiment: OT_NURR1_NURR1RXRa_0480: Odyssey Thera (OT) 8-hour HEK293T Protein Complementation Assay for Nurr1/retinoid X receptor (RXR) (AID 2283385)
Chain of Retinoic acid receptor RXR-alpha (Homo sapiens) (P19793 whole entry, looked up, the tested form may be a part): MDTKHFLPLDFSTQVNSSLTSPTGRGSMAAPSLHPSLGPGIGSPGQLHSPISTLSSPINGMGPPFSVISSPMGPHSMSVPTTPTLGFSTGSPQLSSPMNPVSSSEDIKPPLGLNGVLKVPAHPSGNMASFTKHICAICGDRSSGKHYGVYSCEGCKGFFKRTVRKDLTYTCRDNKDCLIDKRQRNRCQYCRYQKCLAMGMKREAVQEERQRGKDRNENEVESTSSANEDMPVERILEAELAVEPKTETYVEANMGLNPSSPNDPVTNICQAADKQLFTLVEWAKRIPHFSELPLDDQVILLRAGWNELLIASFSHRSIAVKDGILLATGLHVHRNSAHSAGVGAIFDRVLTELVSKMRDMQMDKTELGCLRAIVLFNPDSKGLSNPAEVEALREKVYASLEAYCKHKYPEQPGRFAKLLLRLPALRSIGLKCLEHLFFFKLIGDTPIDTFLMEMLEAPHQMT
In short: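 Read-out: fluorescence from protein-fragment complementation between Nurr1 and RXRα in human HEK293T cells, 8 h after dosing. DMSO served as negative control; increased signal counted as activity.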

[7] = molecular target: Retinoic acid receptor RXR-alpha (Homo sapiens) (UniProt P19793); experiment: OT_NURR1_NURR1RXRa_1440: Odyssey Thera (OT) 24-hour HEK293T Protein Complementation Assay for Nurr1/retinoid X receptor (RXR) (AID 2283386)
In short: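 Fluorescence PCA read-out; HEK293T; 24 h post-dose; bait/prey fused to reporter fragments; gain-of-signal fit vs DMSO negative control.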

[8] = molecular target: Peroxisome proliferator-activated receptor gamma (Homo sapiens) (UniProt P37231); experiment: OT_PPARg_PPARgSRC1_0480: Odyssey Thera (OT) 8-hour Protein-Complementation Assay for Peroxisome Proliferator-activated Receptor Gamma / SRC-1 Co-activator (AID 2283387);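 also: nuclear to cytoplasmic split Venus YFP fluorescence ratio reporting PPARg SRC-1 interaction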
In short: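 HEK293T transiently transfected with PPARg and SRC-1 fused to Venus YFP fragments, compounds 8 h at 37C. Fixed, Draq5-stained cells imaged; nuclear/cytoplasmic 488 nm fluorescence ratio over at least 350 cells per image; gain fitted versus DMSO.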

[9] = molecular target: Peroxisome proliferator-activated receptor gamma (Homo sapiens) (UniProt P37231); experiment: OT_PPARg_PPARgSRC1_1440: Odyssey Thera (OT) 24-hour Protein-Complementation Assay for Peroxisome Proliferator-activated Receptor Gamma/ SRC-1 Co-activator (AID 2283388)
In short: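 Protein-fragment complementation between PPARg and coactivator SRC-1 was measured by fluorescence imaging in transiently transfected HEK293T cells after 24 h treatment. Signal was quantified as N/C ratio in the 488 nm channel, with DMSO as negative control.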

[10] = CEETOX_H295R_11DCORT: CeeTox H295R High-throughput Steroidogenesis Assay for 11-Deoxycortisol (11DCORT) (AID 2283432; active = hit-call score of the fitted dose curve at least 0.9, where 1 is the maximum; inactive = score below 0.9); conditions: actives raise or lower the signal
In short: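 H295R cells prestimulated 48 h with 10 uM forskolin, then exposed 48 h to chemical in 0.1% DMSO. 11-Deoxycortisol in medium quantified by HPLC-MS/MS after MTBE extraction; bidirectional fit versus DMSO. MTT viability read in same wells.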

[11] = molecular target: Bile acid receptor (Homo sapiens) (UniProt Q96RI1); experiment: OT_FXR_FXRSRC1_1440: Odyssey Thera (OT) 24-hour HEK293T Protein-Complementation Assay for Farnesoid X receptor/SRC-1 Co-activator (AID 2283384)
Chain of Bile acid receptor (Homo sapiens) (Q96RI1 whole entry, looked up, the tested form may be a part): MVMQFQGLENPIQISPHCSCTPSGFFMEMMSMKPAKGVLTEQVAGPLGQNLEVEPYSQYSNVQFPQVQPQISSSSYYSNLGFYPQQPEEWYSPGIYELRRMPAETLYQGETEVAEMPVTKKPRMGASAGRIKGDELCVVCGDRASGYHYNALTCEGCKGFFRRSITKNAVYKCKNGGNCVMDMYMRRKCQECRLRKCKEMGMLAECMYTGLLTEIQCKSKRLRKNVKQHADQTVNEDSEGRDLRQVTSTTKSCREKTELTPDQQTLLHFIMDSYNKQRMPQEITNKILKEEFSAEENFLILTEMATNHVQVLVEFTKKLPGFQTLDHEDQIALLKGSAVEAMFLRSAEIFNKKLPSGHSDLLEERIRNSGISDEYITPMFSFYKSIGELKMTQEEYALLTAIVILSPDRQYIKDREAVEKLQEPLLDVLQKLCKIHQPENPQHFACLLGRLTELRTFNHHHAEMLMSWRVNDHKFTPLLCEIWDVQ
In short: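 Fluorescence readout, 24 h post-dose, HEK293T; FXR and SRC-1 fused to complementary reporter fragments, association reconstitutes signal. Positive-direction fit vs DMSO baseline.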

[12] = molecular target: Bile acid receptor (Homo sapiens) (UniProt Q96RI1); experiment: OT_FXR_FXRSRC1_0480: Odyssey Thera (OT) 8-hour HEK293T Protein-Complementation Assay for Farnesoid X receptor/SRC-1 Co-activator (AID 2283383)
In short: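 Fluorescence intensity read-out, 8 h post-dose, HEK293T protein-fragment complementation; FXR bait and SRC-1 prey each linked to reporter fragments. Activity scored as signal increase over DMSO negative control.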

[13] = molecular target: Agonist Androgen Response Element (ARE), AR (gene 367) (UniProt P10275); experiment: OT_AR_ARELUC_AG_1440: Odyssey Thera (OT) 24-hour CHO-K1 Luciferase Assay for Agonist Androgen Response Element (ARE) (AID 2283379)
Chain of Agonist Androgen Response Element (ARE), AR (gene 367) (P10275 whole entry, looked up): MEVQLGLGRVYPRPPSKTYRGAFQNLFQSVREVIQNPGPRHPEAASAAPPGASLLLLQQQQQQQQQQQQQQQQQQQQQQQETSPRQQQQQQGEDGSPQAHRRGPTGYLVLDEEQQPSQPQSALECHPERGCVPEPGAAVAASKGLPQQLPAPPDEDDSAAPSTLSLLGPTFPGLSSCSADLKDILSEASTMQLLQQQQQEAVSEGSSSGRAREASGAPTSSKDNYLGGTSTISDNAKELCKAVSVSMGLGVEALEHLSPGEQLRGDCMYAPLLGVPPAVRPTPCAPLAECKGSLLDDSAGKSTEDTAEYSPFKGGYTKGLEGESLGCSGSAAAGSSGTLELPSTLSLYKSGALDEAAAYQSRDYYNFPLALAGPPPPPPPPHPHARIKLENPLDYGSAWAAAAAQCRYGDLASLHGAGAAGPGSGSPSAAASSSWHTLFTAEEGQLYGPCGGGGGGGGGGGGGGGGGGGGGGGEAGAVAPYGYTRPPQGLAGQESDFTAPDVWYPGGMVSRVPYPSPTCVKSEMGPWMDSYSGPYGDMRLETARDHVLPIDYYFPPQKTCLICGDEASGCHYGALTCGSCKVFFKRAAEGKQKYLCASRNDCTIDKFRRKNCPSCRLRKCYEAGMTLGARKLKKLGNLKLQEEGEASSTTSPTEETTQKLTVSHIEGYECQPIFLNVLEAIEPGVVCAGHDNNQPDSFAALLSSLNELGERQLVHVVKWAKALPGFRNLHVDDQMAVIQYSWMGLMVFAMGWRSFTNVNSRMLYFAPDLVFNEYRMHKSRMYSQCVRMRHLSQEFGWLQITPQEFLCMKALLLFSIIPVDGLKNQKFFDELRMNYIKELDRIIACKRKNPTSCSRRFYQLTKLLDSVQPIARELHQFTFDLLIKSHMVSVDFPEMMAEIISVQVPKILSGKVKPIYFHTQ
In short: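 Readout: luciferase bioluminescence from CHO-K1 ARE-luc cells, measured 24 h post-dosing; agonism = increased mean luminescence vs DMSO controls, fitted in positive direction.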

O=C(Nc1ccc2c(O)c(N=Nc3ccc(N=Nc4ccc(S(=O)(=O)O)cc4)cc3)c(S(=O)(=O)O)cc2c1)c1ccccc1
AC50 [1]: 1.19 µM (active) | outcome [2]: inactive | outcome [3]: inactive | outcome [4]: inactive | outcome [5]: inactive | outcome [6]: inactive | outcome [7]: inactive | outcome [8]: inactive | outcome [9]: inactive

CCOC(=O)C1OC1c1ccccc1 (centres undefined)
outcome [1]: inactive | outcome [6]: inactive | outcome [7]: inactive | outcome [8]: inactive | outcome [9]: inactive

COc1ccc(N=Nc2cc(C)c(N=Nc3ccc(S(=O)(=O)O)cc3)cc2OC)cc1
AC50 [1]: 8.57 µM (active) | outcome [2]: inactive | outcome [3]: inactive | outcome [8]: inactive | outcome [9]: inactive | outcome [10]: inactive

O=C(O)c1ccc(O)cc1
outcome [1]: inactive | outcome [11]: inactive | outcome [7]: inactive | outcome [8]: inactive | outcome [9]: inactive

OC[C@H]1O[C@@H]2O[C@H]3[C@H](O)[C@@H](O)[C@@H](O[C@H]4[C@H](O)[C@@H](O)[C@@H](O[C@H]5[C@H](O)[C@@H](O)[C@@H](O[C@H]6[C@H](O)[C@@H](O)[C@@H](O[C@H]7[C@H](O)[C@@H](O)[C@@H](O[C@H]8[C@H](O)[C@@H](O)[C@@H](O[C@H]9[C@H](O)[C@@H](O)[C@@H](O[C@H]1[C@H](O)[C@H]2O)O[C@@H]9CO)O[C@@H]8CO)O[C@@H]7CO)O[C@@H]6CO)O[C@@H]5CO)O[C@@H]4CO)O[C@@H]3CO
AC50 [1]: 4.18 µM (active) | outcome [3]: inactive | outcome [6]: inactive | outcome [8]: inactive | outcome [9]: inactive

CSCCC=O
outcome [1]: inactive | outcome [2]: inactive | outcome [3]: inactive | outcome [12]: inactive | outcome [11]: inactive | outcome [6]: inactive | outcome [8]: inactive | outcome [9]: inactive

Cc1ccc(S(N)(=O)=O)cc1
outcome [1]: inactive | outcome [12]: inactive | outcome [8]: inactive | outcome [9]: inactive

CCc1ccc(O)cc1
outcome [1]: inactive | outcome [13]: inactive | outcome [3]: inactive | outcome [6]: inactive | outcome [7]: inactive | outcome [8]: inactive | outcome [9]: inactive
